Consider 15 compounds from PubChem BioAssay.

Assay [1] addresses Cell division control protein 42 homolog (Homo sapiens) (UniProt P60953). Kind of assay: inhibition of fluorescent GTP binding to constitutively active Cdc42 – biochemical, multiplex bead flow cytometry, Bodipy-FL-GTP, dose response (AID 1333).
The target is the same in assay [2]. The experiment in a line: inhibition of fluorescent GTP binding to wildtype Cdc42 – biochemical, multiplex bead flow cytometry, Bodipy-FL-GTP, dose response (AID 1334;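 active = fitted half-maximal concentration within the tested range, moderate curve steepness, significant signal drop, and little compound fluorescence or bead-linkage interference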). Particulars: bead-based flow cytometry, Bodipy-FL-GTP binding to GST-Cdc42; at 100 µM (top of the series) unless noted.
Assay [3] has as its target GTPase HRas (Homo sapiens) (UniProt P01112). The experiment in a line: Ras wt fluorescent GTP loading blockade – biochemical, wildtype, multiplex bead flow cytometry, dose response (AID 1335;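 active = fitted half-maximal concentration within 10 nM to 100 µM, steepness 0.5 to 2, significant signal drop, low assay interference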). The settings on record: bead-based flow cytometry, Bodipy-GTP binding to GST-Ras; at 100 µM (top of the series) unless noted.
Assay [4] has as its system Ras-related protein Rab-7a (dog), GTP binding. The experiment in a line: blockers of fluorescent GTP binding to Rab7 – biochemical, wildtype, multiplex bead flow cytometry, dose response (AID 1336; call rule not given here).
Assay [5] deals with Ras-related C3 botulinum toxin substrate 1 (Homo sapiens) (UniProt P63000). The experiment in a line: inhibition of wildtype Rac1 nucleotide loading – biochemical, multiplex bead flow cytometry, dose response (AID 1340;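 active = dose curve with midpoint inside tested range, moderate steepness, plateau gap beyond fit error, low compound glow and bead-link interference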). The settings on record: GST-Rac1 beads, Bodipy-FL-GTP binding; at 100 µM (top of the series) unless noted.
In assay [6] the target is GTPase HRas (Homo sapiens) (UniProt P01112). The experiment in a line: blockade of GTP loading onto mutant Ras – biochemical, activated mutant, multiplex bead flow cytometry, dose response (AID 1341;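 active = dose-response curve with midpoint inside the tested range, moderate steepness, significant amplitude and little compound fluorescence or bead-attachment interference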;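 note: GST-tagged constitutively activated Ras mutant immobilized on beads and multiplexed with other GTPases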).
Sequence of GTPase HRas (Homo sapiens) (P01112 whole entry, looked up): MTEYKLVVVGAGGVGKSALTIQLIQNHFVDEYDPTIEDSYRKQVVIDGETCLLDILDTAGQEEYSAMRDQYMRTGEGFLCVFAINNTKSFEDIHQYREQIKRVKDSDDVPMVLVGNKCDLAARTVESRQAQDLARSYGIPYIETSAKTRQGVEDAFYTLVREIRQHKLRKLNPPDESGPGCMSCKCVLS

For part of these data: Potency and affinity values are given separately. Calls of active or inactive are those of the source.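 Rule for the calls, unless noted: active = fitted half-maximal concentration within the tested dose range, moderate curve steepness, a statistically real signal drop, and little compound fluorescence or tag-binding interference; inactive = the rest.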

Sequence of Cell division control protein 42 homolog (Homo sapiens) (P60953 whole entry, looked up): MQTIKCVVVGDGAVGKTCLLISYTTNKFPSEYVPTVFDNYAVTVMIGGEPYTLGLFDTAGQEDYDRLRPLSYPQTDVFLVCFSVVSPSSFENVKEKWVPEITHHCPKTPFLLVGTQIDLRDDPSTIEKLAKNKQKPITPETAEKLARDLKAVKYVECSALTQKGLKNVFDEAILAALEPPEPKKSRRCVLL

As for `c1ccc(C2=Nn3c(nnc3-c3ccco3)SC2)cc1`, the compound was classed as inactive in assay [1], in assay [4] and in assay [6]. This compound also gave a fluorescence, percent of control (lower = inhibition) in assay [2] of 34%. This compound gave a GTP binding, percent of control in assay [3] of 81.7%. Also, the GTP binding signal, raw median fluorescence (lower = inhibition) (MCF (arbitrary fluorescence units)) in assay [5] was found to be 183.

Consider `C=CCc1ccccc1OCC(O)CN1CCN(C(=O)OCC)CC1` (stereo not given), for which the call in assay [1], in assay [4] and in assay [6] was inactive. The same compound returned a fluorescence, percent of control (lower = inhibition) in assay [2] of 48.3%. This compound came in with a GTP binding, percent of control in assay [3] of 60.5%. In addition, in assay [5], the GTP binding signal, raw median fluorescence (lower = inhibition) (MCF (arbitrary fluorescence units)) was 194.

For `C/C(=N\NC(=O)CC1N=C(Cc2ccccc2)NNC1=O)c1ccc(Cl)cc1Cl` (stereo not given), the result in assay [1], in assay [4] and in assay [6] was inactive. Also, the fluorescence, percent of control (lower = inhibition) in assay [2] stood at 90.1%. Moreover, the GTP binding, percent of control in assay [3] stood at 160%. Also, in assay [5], the GTP binding signal, raw median fluorescence (lower = inhibition) (MCF (arbitrary fluorescence units)) stood at 175.

Consider `CCOC(=O)c1cnc(SCc2ccc(C)cc2)nc1N`, for which the call in assay [1], in assay [4] and in assay [6] was inactive. In addition, the fluorescence, percent of control (lower = inhibition) in assay [2] was 32%. This compound registered a GTP binding, percent of control in assay [3] of 82.3%. In addition, in assay [5], the GTP binding signal, raw median fluorescence (lower = inhibition) (MCF (arbitrary fluorescence units)) was 238.

On to `O=C(Nc1cccc(Cl)c1)N1CCN(c2ncccn2)CC1`, for which the compound was classed as inactive in assay [1], in assay [4] and in assay [6]. In assay [2], this compound yielded a fluorescence, percent of control (lower = inhibition) of 47.5%. This compound gave a GTP binding, percent of control in assay [3] of 60.6%. Further, the GTP binding signal, raw median fluorescence (lower = inhibition) (MCF (arbitrary fluorescence units)) in assay [5] was determined as 201.

Turning to `CCOC(=O)N1CCN(Cc2cn[nH]c2-c2cc3ccccc3o2)CC1`, the call in assay [1], in assay [4] and in assay [6] was inactive. Further, the fluorescence, percent of control (lower = inhibition) in assay [2] came out at 34.4%. The GTP binding, percent of control in assay [3] was determined as 82.1%. For the same compound, the GTP binding signal, raw median fluorescence (lower = inhibition) (MCF (arbitrary fluorescence units)) in assay [5] is 246.

Take `O=C(O)c1cccnc1SCc1cccc(F)c1`: the outcome in assay [1], in assay [4] and in assay [6] was inactive. The compound also had a fluorescence, percent of control (lower = inhibition) in assay [2] of 78.4%. The compound also showed a GTP binding, percent of control in assay [3] of 92.9%. In assay [5], this compound gave a GTP binding signal, raw median fluorescence (lower = inhibition) (MCF (arbitrary fluorescence units)) of 52.6.

`CCOc1ccccc1C(=O)Nc1cccc(-c2ccc3nncn3n2)c1`: the compound was called inactive in assay [1], in assay [4] and in assay [6]. For the same compound, the fluorescence, percent of control (lower = inhibition) in assay [2] amounted to 33.5%. For the same compound, the GTP binding, percent of control in assay [3] is 73.1%. This compound also had a GTP binding signal, raw median fluorescence (lower = inhibition) (MCF (arbitrary fluorescence units)) in assay [5] of 194.

For the compound `CC(C)(C)OC(=O)N[C@@H](Cc1ccccc1)c1nnc(S(=O)(=O)Cc2cccc(F)c2)o1`, the compound was called inactive in assay [1], in assay [4] and in assay [6]. This compound also displayed a fluorescence, percent of control (lower = inhibition) in assay [2] of 33%. For the same compound, the GTP binding, percent of control in assay [3] was 77%. In assay [5], this compound had a GTP binding signal, raw median fluorescence (lower = inhibition) (MCF (arbitrary fluorescence units)) of 260.

On to `Cc1ccc(Nc2nc(N)c(C#N)c(CC#N)c2C#N)cc1`, for which the call in assay [1], in assay [4] and in assay [6] was inactive. The compound also yielded a fluorescence, percent of control (lower = inhibition) in assay [2] of 36.6%. Further, the GTP binding, percent of control in assay [3] stood at 85.9%. In assay [5], the GTP binding signal, raw median fluorescence (lower = inhibition) (MCF (arbitrary fluorescence units)) worked out at 224.

For the compound `NC(=O)c1c(NC(=O)c2cnccn2)sc2c1CCCC2`, the call in assay [1], in assay [4] and in assay [6] was inactive. Moreover, in assay [2], the fluorescence, percent of control (lower = inhibition) was 94.1%. Moreover, the GTP binding, percent of control in assay [3] was 134%. Besides, in assay [5], the GTP binding signal, raw median fluorescence (lower = inhibition) (MCF (arbitrary fluorescence units)) was 217.

Turning to `CCOCCCNc1nc(=S)[nH]c2cc(OC)c(OC)cc12`, the result in assay [1], in assay [4] and in assay [6] was inactive. The compound further came in with a fluorescence, percent of control (lower = inhibition) in assay [2] of 60.4%. This compound showed a GTP binding, percent of control in assay [3] of 99.7%. In assay [5], this compound displayed a GTP binding signal, raw median fluorescence (lower = inhibition) (MCF (arbitrary fluorescence units)) of 111.

On to `O=C(N/N=C/c1ccc2nccnc2c1)c1cccc([N+](=O)[O-])c1`, for which the result in assay [1], in assay [4] and in assay [6] was inactive. The fluorescence, percent of control (lower = inhibition) in assay [2] is 42.7%. In assay [3], this compound showed a GTP binding, percent of control of 86.9%. In assay [5], this compound yielded a GTP binding signal, raw median fluorescence (lower = inhibition) (MCF (arbitrary fluorescence units)) of 203.

Regarding `COc1cc(/C=N\NC(=O)c2ccc(Cn3nc([N+](=O)[O-])c(Cl)c3C)o2)ccc1O`, the result in assay [1], in assay [4] and in assay [6] was inactive. Besides, the fluorescence, percent of control (lower = inhibition) in assay [2] came to 29.9%. Besides, in assay [3], the GTP binding, percent of control was found to be 82%. Moreover, the GTP binding signal, raw median fluorescence (lower = inhibition) (MCF (arbitrary fluorescence units)) in assay [5] amounted to 107.

Turning to `CS(=O)(=O)c1ccc(C(=O)OCc2nnc(-c3ccccc3)o2)cc1[N+](=O)[O-]`, the result in assay [1], in assay [4] and in assay [6] was inactive. In assay [2], this compound registered a fluorescence, percent of control (lower = inhibition) of 22.4%. Also, the GTP binding, percent of control in assay [3] stood at 81.7%. In addition, the GTP binding signal, raw median fluorescence (lower = inhibition) (MCF (arbitrary fluorescence units)) in assay [5] turned out to be 259.
